Measured values published in PubChem BioAssay (NCATS).
Results filed as inconclusive are left out. The source made the active and inactive calls. Calls follow the shape of the dose curve; as a rule, active = well fitted curve in the direction sought with a large enough effect; inconclusive = small, poorly fitted or top-dose-only effect, or another doubt; inactive = no such curve, though single readings can be large; an effect the other way counts as inactive or inconclusive.

Key:
[1] = qHTS of pediatric cancer cell lines to identify multiple opportunities for drug repurposing: Primary screen for NB-EBc1 cells (AID 1347095)
Summary of the method: (§1)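 Readout: CellTiter-Glo luminescence, 48 h treatment. Controls DMSO (neutral) and bortezomib 2.3 µM final (positive). Potency and efficacy taken from primary-screen concentration-response curves.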

[2] = qHTS of pediatric cancer cell lines to identify multiple opportunities for drug repurposing: Primary screen for U-2 OS cells (AID 1347096); also: nearly all actives have a fitted effect of over 50% in size
Summary of the method: (§2)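 Cells (500-1,000/well) in growth media were settled 5 h at 37 degrees C, then given compounds for 48 h. Viability was read as CellTiter-Glo luminescence. Primary runs used MIPE at 11 points (0.78 nM-46 µM) and NPC at 8 points (0.59 nM-46 µM); follow-ups used 11 points.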

[3] = qHTS of pediatric cancer cell lines to identify multiple opportunities for drug repurposing: Primary screen for Saos-2 cells (AID 1347097); also: nearly all actives have a fitted effect of over 40% in size
Summary of the method: as §1

[4] = qHTS of pediatric cancer cell lines to identify multiple opportunities for drug repurposing: Primary screen for NB1643 cells (AID 1347099); also: nearly all actives have a fitted effect of over 50% in size
Summary of the method: as §1

[5] = qHTS of pediatric cancer cell lines to identify multiple opportunities for drug repurposing: Primary screen for BT-12 cells (AID 1347101); also: nearly all actives have a fitted effect of over 25% in size; also: potency is read from the fitted curve at half-maximal effect
Summary of the method: (§3)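 Cells (500-1,000/well) rested 5 h, then received compounds for 48 h; metabolically active cells were measured by CellTiter-Glo luminescence. Final concentrations spanned up to 46 µM (MIPE, 11-point) or 0.59 nM-46 µM (NPC, 8-point) in primary screens, 11-point in follow-ups.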

[6] = qHTS of pediatric cancer cell lines to identify multiple opportunities for drug repurposing: Primary screen for Rh18 cells (AID 1347102); also: nearly all actives have a fitted effect of over 65% in size
Summary of the method: as §2

[7] = qHTS of pediatric cancer cell lines to identify multiple opportunities for drug repurposing: Primary screen for OHS-50 cells (AID 1347103); also: nearly all actives have a fitted effect of over 40% in size; also: potency is read from the fitted curve at half-maximal effect
Summary of the method: as §3

[8] = qHTS of pediatric cancer cell lines to identify multiple opportunities for drug repurposing: Primary screen for RD cells (AID 1347104); also: nearly all actives have a fitted effect of over 55% in size
Summary of the method: as §1

[9] = qHTS of pediatric cancer cell lines to identify multiple opportunities for drug repurposing: Primary screen for control Hh wild type fibroblast cells (AID 1347106);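 also: series mostly up to about 46 µM; a drop in luminescence marks cytotoxicity and a rise apparent proliferation; nearly all actives have a fitted effect of over 55% in size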
Summary of the method: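 Viability after 48 h compound treatment at 37C, 500-1,000 cells/well, read as ATP luminescence with CellTiter-Glo. Primary screens used 11-point (MIPE, 0.78 nM-46 µM) or 8-point (NPC, 0.59 nM-46 µM) final concentrations; follow-up screens used 11-point dilutions.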

[10] = qHTS of pediatric cancer cell lines to identify multiple opportunities for drug repurposing: Primary screen for Rh30 cells (AID 1347107); also: series mostly up to about 46 µM; nearly all actives have a fitted effect of over 75% in size
Summary of the method: as §2

[11] = qHTS of pediatric cancer cell lines to identify multiple opportunities for drug repurposing: Primary screen for LAN-5 cells (AID 1347100)
Summary of the method: as §2

[12] = qHTS of pediatric cancer cell lines to identify multiple opportunities for drug repurposing: Primary screen for MG 63 (6-TG R) cells (AID 1347105); also: nearly all actives have a fitted effect of over 50% in size; also: potency is read from the fitted curve at half-maximal effect
Summary of the method: as §1

[13] = qHTS of pediatric cancer cell lines to identify multiple opportunities for drug repurposing: Primary screen for Rh41 cells (AID 1347108);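 also: series mostly up to about 46 µM; luminescence drop marks cytotoxic hits; nearly all actives have a fitted effect of over 70% in size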
Summary of the method: as §1

[14] = qHTS of pediatric cancer cell lines to identify multiple opportunities for drug repurposing: Confirmatory screen for NB1643 cells (AID 1347109); also: nearly all actives have a fitted effect of over 45% in size
Summary of the method: as §2

[15] = qHTS of pediatric cancer cell lines to identify multiple opportunities for drug repurposing: Confirmatory screen for A673 cells (AID 1347110);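 also: cells exposed to compound for 48 h before the viability read; nearly all actives have a fitted effect of over 65% in size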
Summary of the method: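 qHTS titration format: primary MIPE 0.78 nM-46 µM (11 pts), NPC 0.59 nM-46 µM; confirmation 11 pts. 48 h, CTG luminescence.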

[16] = qHTS of pediatric cancer cell lines to identify multiple opportunities for drug repurposing: Confirmatory screen for LAN-5 cells (AID 1347113); also: nearly all actives have a fitted effect of over 65% in size
Summary of the method: as §2

[17] = qHTS of pediatric cancer cell lines to identify multiple opportunities for drug repurposing: Confirmatory screen for DAOY cells (AID 1347114); also: nearly all actives have a fitted effect of over 65% in size; also: potency is read from the fitted curve at half-maximal effect
Summary of the method: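 Viability measured as metabolically active cells via CellTiter-Glo luminescence following 48 hours of compound exposure, 11-point dilutions in confirmatory testing. 500-1,000 cells/well plated 5 hours before dosing; controls were DMSO and 2.3 µM bortezomib.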

[18] = qHTS of pediatric cancer cell lines to identify multiple opportunities for drug repurposing: Confirmatory screen for NB-EBc1 cells (AID 1347115);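 also: cells exposed to compound for 48 h before the viability read; nearly all actives have a fitted effect of over 45% in size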
Summary of the method: as §2

[19] = qHTS of pediatric cancer cell lines to identify multiple opportunities for drug repurposing: Primary screen for SK-N-SH cells (AID 1347098); also: nearly all actives have a fitted effect of over 65% in size
Summary of the method: as §3

[20] = qHTS of pediatric cancer cell lines to identify multiple opportunities for drug repurposing: Confirmatory screen for SK-N-MC cells (AID 1347111);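 also: cells exposed to compound for 48 h before the readout; nearly all actives have a fitted effect of over 70% in size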
Summary of the method: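 Metabolically active cells were quantified by ATP-dependent luminescence (CellTiter-Glo, 15 min at room temperature) following 48 h treatment. Cells had been plated at 500-1,000 per well and settled for 5 h beforehand.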

Measured: Potency

Cn1cc(S(C)=O)c(=O)c2ccc(F)cc21 (centres undefined)
inactive: [1] | [2] | [3] | [4] | [5] | [6] | [7] | [8] | [9] | [10]

Cc1ccc(CCn2c3c(c4cc(Cl)ccc42)CN(C)CC3)cn1
inactive: [1] | [2] | [3] | [4] | [11] | [6] | [12] | [9] | [10] | [13]

N=C(N)c1ccc(OCCCOc2ccc(C(=N)N)cc2)cc1
active: [5] 2190 nM | [17] 18500 nM
not listed: [11] | [19] | [20]
inactive: all other assays above

CC(C)Cc1ccc(C(C)C(=O)OCc2ccccn2)cc1 (centres undefined)
not listed: [7] | [14] | [15] | [16] | [17] | [18] | [19] | [20]
inactive: all other assays above

CCC[C@H](N[C@@H](C)C(=O)N1[C@H](C(=O)O)C[C@@H]2CCCC[C@@H]21)C(=O)OCC
not listed: [7] | [14] | [15] | [16] | [17] | [18] | [19] | [20]
inactive: all other assays above

CCOC(=O)[C@H](CCc1ccccc1)N[C@@H](C)C(=O)N(CC(=O)O)C1Cc2ccccc2C1
inactive: [1] | [2] | [3] | [4] | [11] | [5] | [6] | [8] | [9] | [10]

Nc1ccc([N+](=O)[O-])c(C(F)(F)F)c1
not listed: [14] | [15] | [16] | [17] | [18] | [19] | [20]
inactive: all other assays above

C1N2CN3CN1CN(C2)C3
not listed: [7] | [14] | [15] | [16] | [17] | [18] | [19] | [20]
inactive: all other assays above

CN1CC(=O)N2[C@H](c3ccc4c(c3)OCO4)c3[nH]c4ccccc4c3C[C@@H]2C1=O
not listed: [14] | [15] | [16] | [17] | [18] | [19] | [20]
inactive: all other assays above

CO[C@@H]1[C@@H](O[C@@H]2O[C@H](C)[C@@H](O[C@H]3C[C@@](C)(O)[C@@H](O)[C@H](C)O3)[C@H](N(C)C)[C@H]2O)[C@@H](CC=O)C[C@@H](C)[C@@H](O[C@@H]2CC[C@H](N(C)C)[C@@H](C)O2)/C=C/C=C/C[C@@H](C)OC(=O)C[C@H]1OC(C)=O
inactive: [1] | [2] | [3] | [4] | [11] | [8] | [12] | [10] | [13]

CC(C)(C)C(=O)OCOC(=O)C1N2C(=O)CC2S(=O)(=O)C1(C)C (centres undefined)
not listed: [11] | [14] | [15] | [16] | [17] | [18] | [19] | [20]
inactive: all other assays above

CC[N+](CC)(CC)CCOC(=O)C(C1CCCC1)C1CCCC1
inactive: [1] | [2] | [3] | [19] | [8] | [9] | [10] | [13]

CCCCCC[C@@H](CCC)C(=O)O
not listed: [7] | [14] | [15] | [16] | [17] | [18] | [19] | [20]
inactive: all other assays above

Brc1ccccc1-c1ccccc1
not listed: [7] | [14] | [15] | [16] | [17] | [18] | [19] | [20]
inactive: all other assays above

O=[N+]([O-])c1nccn1CO[C@@H](CO)[C@H](O)CO
not listed: [11] | [14] | [15] | [16] | [17] | [18] | [19] | [20]
inactive: all other assays above

O=C(OCC(COC(=O)c1cccnc1)(COC(=O)c1cccnc1)COC(=O)c1cccnc1)c1cccnc1
not listed: [14] | [15] | [16] | [17] | [18] | [19] | [20]
inactive: all other assays above

CN(C)[C@@H]1C(=O)C(C(N)=O)=C(O)[C@@]2(O)C(=O)C3=C(O)c4c(O)cccc4C[C@H]3C[C@@H]12
inactive: [1] | [2] | [3] | [4] | [8] | [12] | [9] | [10] | [13]
active: [5] 17400 nM

COc1cc(C(=O)NC2CCCNC2)cc(OC)c1OC (centres undefined)
not listed: [11] | [14] | [15] | [16] | [17] | [18] | [19] | [20]
inactive: all other assays above

Cc1ccc2ccc(Cl)cc2n1
not listed: [10] | [14] | [15] | [16] | [17] | [18] | [19] | [20]
inactive: all other assays above

C=C(C)C(=O)OCC(O)CO (centres undefined)
not listed: [14] | [15] | [16] | [17] | [18] | [19] | [20]
inactive: all other assays above

CCOC(=O)C(=O)CCc1ccccc1
not listed: [11] | [14] | [15] | [16] | [17] | [18] | [19] | [20]
inactive: all other assays above

O=[N+]([O-])c1cncn1CCN1CCOCC1
not listed: [6] | [14] | [15] | [16] | [17] | [18] | [19] | [20]
inactive: all other assays above

O=C(O)c1ccccc1S
not listed: [9] | [14] | [15] | [16] | [17] | [18] | [19] | [20]
inactive: all other assays above

COc1cc(C(=O)OC(COCCC(C)C)CN2CCOCC2)cc(OC)c1OC (centres undefined)
inactive: [1] | [2] | [3] | [4] | [11] | [5] | [6] | [7] | [8] | [12] | [10]

CC(C)C[C@@H]1[C@H](c2ccccc2)OC(=O)N1CCCN1CCCCCC1
inactive: [1] | [2] | [3] | [4] | [11] | [6] | [12] | [9] | [10] | [13]

CCOCCn1c(C2CCN(CCc3ccc(C(C)(C)C(=O)O)cc3)CC2)nc2ccccc21
not listed: [5] | [14] | [15] | [16] | [17] | [18] | [19] | [20]
inactive: all other assays above

O=C(c1ccccc1)c1ccccc1
not listed: [9] | [14] | [15] | [16] | [17] | [18] | [19] | [20]
inactive: all other assays above

O=C(COCCOCCOCC(=O)Nc1c(I)cc(I)c(C(=O)O)c1I)Nc1c(I)cc(I)c(C(=O)O)c1I
inactive: [1] | [2] | [3] | [4] | [11] | [5] | [6] | [8] | [12] | [9] | [10]

C[C@@H](C1=C(CCN(C)C)Cc2ccccc21)c1ccccn1
inactive: [1] | [2] | [3] | [4] | [5] | [6] | [8] | [12] | [9] | [10] | [13]

OCCc1ccccc1
inactive: [1] | [2] | [3] | [4] | [5] | [7] | [8] | [12] | [9] | [10] | [13]

O=C1[C@@H]2[C@H]3CC[C@H](C3)[C@@H]2C(=O)N1CCCCN1CCN(c2ncccn2)CC1
not listed: [14] | [15] | [16] | [17] | [18] | [19] | [20]
inactive: all other assays above

CC(=O)O[C@H]1CC[C@@]2(C)C(=CC[C@@H]3[C@@H]2CC[C@]2(C)C(C(C)=O)=CC[C@@H]32)C1
inactive: [1] | [2] | [19] | [4] | [11] | [5] | [6] | [8] | [12] | [10] | [13]

O=C(O)CCCC[C@@H]1SC[C@@H]2NC(=O)N[C@@H]21
not listed: [3] | [7] | [14] | [15] | [16] | [17] | [18] | [20]
inactive: all other assays above

CCC(=O)O[C@]1(C(=O)COC)[C@@H](C)C[C@H]2[C@@H]3CCC4=CC(=O)C=C[C@]4(C)C3(F)[C@@H](O)C[C@@]21C (some centres undefined)
not listed: [3] | [9] | [16]
inactive: all other assays above

CCN(CC)C(=O)C1CN2CCc3cc(OC)c(OC)cc3C2CC1OC(C)=O (centres undefined)
not listed: [3] | [10] | [14] | [15] | [16] | [17] | [18] | [20]
inactive: all other assays above

O=C1Nc2ccccc2C1(c1ccc(O)cc1)c1ccc(O)cc1
active: [7] 872 nM | [12] 133 nM
inactive: [1] | [2] | [3] | [11] | [5] | [6] | [8] | [9] | [10]
